Laboratory results reported in the supplement of paper PMC9492666.

Tests used:
[1] = tested on: HCC1937; assay: relative cell viability, compound + RSL3, vs DMSO (fraction of DMSO control); higher = less growth inhibition; settings: 72 h
[2] = tested on: MDA-MB-231; assay: as above; settings: 72 h
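Further: breast cancer cell viability read out with the CCK-8 kit after co-treatment of each compound with the ferroptosis inducer RSL3.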

| Structure (SMILES) | relative cell viability [1] | relative cell viability [2] |
| --- | --- | --- |
| COc1ccc(-c2cc(=O)c3c(O)c(OC)c(O)cc3o2)cc1OC [Eupatilin] + COC(=O)c1ccc([C@H]2c3[nH]c4ccccc4c3C[C@H](C(=O)OC)N2C(=O)CCl)cc1 [RSL3] | 0.354 | 0.496 |
| COc1ccc(C(=O)/C=C/c2ccccc2)cc1 [4'-Methoxychalcone] + COC(=O)c1ccc([C@H]2c3[nH]c4ccccc4c3C[C@H](C(=O)OC)N2C(=O)CCl)cc1 [RSL3] | 0.282 | 0.582 |
| CCCc1c(-c2ccccc2)[nH]n(-c2ccccn2)c1=O [APX-115 free base] + COC(=O)c1ccc([C@H]2c3[nH]c4ccccc4c3C[C@H](C(=O)OC)N2C(=O)CCl)cc1 [RSL3] | 0.412 | 0.415 |
| COC(=O)CN(c1ccc(CN(c2ccc(OCc3ccc(C)cc3)c(C(=O)OC)c2)S(=O)(=O)Cc2ccccc2)cc1)S(C)(=O)=O + COC(=O)c1ccc([C@H]2c3[nH]c4ccccc4c3C[C@H](C(=O)OC)N2C(=O)CCl)cc1 [RSL3] | 0.538 | 0.626 |
| CC(=O)Oc1cc(C(F)(F)F)ccc1C(=O)O [Triflusal] + COC(=O)c1ccc([C@H]2c3[nH]c4ccccc4c3C[C@H](C(=O)OC)N2C(=O)CCl)cc1 [RSL3] | 0.717 | 0.492 |
| C[C@@H](Nc1nc(N[C@H](C)C(F)(F)F)nc(-c2cccc(Cl)n2)n1)C(F)(F)F [Vorasidenib] + COC(=O)c1ccc([C@H]2c3[nH]c4ccccc4c3C[C@H](C(=O)OC)N2C(=O)CCl)cc1 [RSL3] | 0.409 | 0.595 |
| CCCCCCCCCCCCCCOc1ccc(C(=O)O)o1 + COC(=O)c1ccc([C@H]2c3[nH]c4ccccc4c3C[C@H](C(=O)OC)N2C(=O)CCl)cc1 [RSL3] | 0.613 | 0.673 |
| CC(C)c1c(C(=O)Nc2ccccc2)c(-c2ccccc2)c(-c2ccc(F)cc2)n1CC[C@@H](O)C[C@@H](O)CC(=O)O [Atorvastatin Calcium] + COC(=O)c1ccc([C@H]2c3[nH]c4ccccc4c3C[C@H](C(=O)OC)N2C(=O)CCl)cc1 [RSL3] | 0.571 | 0.385 |
| CS(=O)(=O)c1ccc(-c2nnc(/C=C/c3nnc(-c4ccc(C#N)cc4)o3)n2-c2ccccc2Cl)nc1 + COC(=O)c1ccc([C@H]2c3[nH]c4ccccc4c3C[C@H](C(=O)OC)N2C(=O)CCl)cc1 [RSL3] | 0.508 | 0.502 |
| Nn1nnc2ccccc21 [1-Aminobenzotriazole] + COC(=O)c1ccc([C@H]2c3[nH]c4ccccc4c3C[C@H](C(=O)OC)N2C(=O)CCl)cc1 [RSL3] | 0.528 | 0.758 |
| O=C(O)c1cccc(N=Nc2c(O)[nH]c3ccc(S(=O)(=O)NCc4ccc(F)cc4)cc23)c1 + COC(=O)c1ccc([C@H]2c3[nH]c4ccccc4c3C[C@H](C(=O)OC)N2C(=O)CCl)cc1 [RSL3] | 0.516 | 0.611 |
| O=C(Nc1cccnc1)N1CCC(Cc2cccc(Oc3ccc(C(F)(F)F)cn3)c2)CC1 + COC(=O)c1ccc([C@H]2c3[nH]c4ccccc4c3C[C@H](C(=O)OC)N2C(=O)CCl)cc1 [RSL3] | 0.727 | 0.644 |
| Cc1c2c(=O)n(-c3ccccc3Cl)[nH]c2cc(=O)n1Cc1ccccn1 + COC(=O)c1ccc([C@H]2c3[nH]c4ccccc4c3C[C@H](C(=O)OC)N2C(=O)CCl)cc1 [RSL3] | 0.452 | 0.626 |
| CC[C@@H]1/C=C(\C)C[C@H](C)C[C@H](OC)[C@H]2O[C@@](O)(C(=O)C(=O)N3CCCC[C@H]3C(=O)O[C@H](/C(C)=C/[C@@H]3CC[C@@H](O)[C@H](OC)C3)[C@H](C)[C@@H](O)CC1=O)[C@H](C)C[C@@H]2OC [Ascomycin] + COC(=O)c1ccc([C@H]2c3[nH]c4ccccc4c3C[C@H](C(=O)OC)N2C(=O)CCl)cc1 [RSL3] | 0.1 | 0.236 |
| CC(=O)N1CCN(c2ccc(OCC3COC(Cn4ccnc4)(c4ccc(Cl)cc4Cl)O3)cc2)CC1 (configuration not stated) [Ketoconazole] + COC(=O)c1ccc([C@H]2c3[nH]c4ccccc4c3C[C@H](C(=O)OC)N2C(=O)CCl)cc1 [RSL3] | 0.63 | 0.488 |
| Cc1cc(SCc2sc(-c3ccc(C(F)(F)F)cc3)nc2C)ccc1OCC(=O)O + COC(=O)c1ccc([C@H]2c3[nH]c4ccccc4c3C[C@H](C(=O)OC)N2C(=O)CCl)cc1 [RSL3] | 0.339 | 0.554 |
